Screening results: PubChem, Sanford-Burnham Center for Chemical Genomics
Sampled rows, rich in hits. Any-hit rate of the full collection: about 2.9%.
NadD block: NadD (S. aureus) enzyme inhibition | purified NadD enzyme, colorimetric absorbance read-out | inhibition, % at 20 µM | actives 0.78% (n = 360,000) | AID 602399; in the data active means inhibition above about 26%
TAG inh: reduces triacylglycerol accumulation in H9c2 cells; Nile Red lipid (TAG) fluorescence; cells loaded with 200 µM oleic acid; inhibition, % at 12.5 µM; actives 0.66% (n = 230,000); AID 651582;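 active means pattern-corrected inhibition of lipid staining of at least 50% with the nuclear-stain viability signal not falling by more than 50%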;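 further: 0% = DMSO wells and 100% = triacsin C control wells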
PfG6PD inh: PfG6PD (Plasmodium falciparum) enzyme inhibition; PfGluPho enzyme, NADPH resazurin-diaphorase fluorescence; inhibition, % at 20 µM; actives 0.78% (n = 350,000);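 active means inhibition reaching at least a set limit at 20 µM in the primary screen, cut at about 59% in these data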;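 further: 0% = DMSO wells with substrate and 100% = DMSO wells lacking glucose-6-phosphate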
A3A deaminase: inhibitors of human APOBEC3A DNA deaminase | recombinant A3A, FAM/TAMRA ssDNA deamination fluorescence | actives 0.41% (n = 330,000) | inhibition, % at 20 µM | P31941;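 active means at least 40% inhibition at 20 µM here, with at most 30% in a related deaminase screen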;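 further: plate controls were A3A with DMSO for no effect and wells lacking A3A enzyme for full effect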
Target sequence (P31941 whole entry, looked up): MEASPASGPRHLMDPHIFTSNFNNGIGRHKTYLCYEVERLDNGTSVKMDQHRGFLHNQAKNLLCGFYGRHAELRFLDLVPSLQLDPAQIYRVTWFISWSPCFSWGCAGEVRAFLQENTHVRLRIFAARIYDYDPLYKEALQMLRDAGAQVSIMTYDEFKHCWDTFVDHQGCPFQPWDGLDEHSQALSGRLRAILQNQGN
Cardio protect: protects H9c2 cardiomyocytes from peroxide injury; H2O2 injury protection, ATPLite, 2 h; protection from H2O2 cell death, % at 20 µM; actives 0.63% (n = 360,000); AID 588492;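 active means compounds giving at least 50% protection of heart cells from peroxide-induced death in the single-dose screen, raw or plate-pattern-corrected value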;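 further: 0% = DMSO wells with peroxide and 100% = DMSO wells without peroxide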
APOBEC3G inh: blocks human APOBEC3G single-stranded DNA deamination | inhibition, % at 20 µM | Q9HC16 | actives 0.28% (n = 330,000) | recombinant A3G, ssDNA deamination FAM/TAMRA fluorescence;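 active means inhibition of at least 40% at 20 µM, with no more than 30% in the related APOBEC3A deaminase screen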;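 further: plate controls were DMSO wells with A3G for no effect and wells lacking A3G enzyme for full effect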
Target sequence (Q9HC16 whole entry, looked up): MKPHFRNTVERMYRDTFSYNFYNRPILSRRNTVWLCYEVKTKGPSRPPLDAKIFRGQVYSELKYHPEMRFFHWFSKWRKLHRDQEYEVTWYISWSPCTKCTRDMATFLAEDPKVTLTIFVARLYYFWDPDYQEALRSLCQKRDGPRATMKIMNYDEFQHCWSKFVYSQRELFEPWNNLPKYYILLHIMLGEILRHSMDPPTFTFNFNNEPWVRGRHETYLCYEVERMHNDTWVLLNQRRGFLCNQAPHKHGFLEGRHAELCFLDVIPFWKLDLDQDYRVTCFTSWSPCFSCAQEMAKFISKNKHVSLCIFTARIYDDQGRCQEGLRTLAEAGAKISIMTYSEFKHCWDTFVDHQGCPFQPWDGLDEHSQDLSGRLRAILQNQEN
An asterisk follows results filed as active.

What do the screens show for `CCOC(=O)c1c(O)c(O)c(C(=O)OCC)n1-c1ccccc1`?
NadD block: 2.4; TAG inh: -0.3; PfG6PD inh: -18.1; A3A deaminase: -1.4; Cardio protect: 5.5; APOBEC3G inh: 6.0

What do the screens show for `CCn1c(N2CCN(C(=S)NCCc3ccccc3)CC2)nc2ccccc21`?
NadD block: 3.7; PfG6PD inh: -16.0; A3A deaminase: -3.7; Cardio protect: 3.8; APOBEC3G inh: -7.9

Results for COc1ccc(C(=O)Nc2ccc(S(=O)(=O)Nc3nccc(C)n3)cc2)cc1[N+](=O)[O-] ?
NadD block: -2.0; TAG inh: 1.8; PfG6PD inh: 2.4; A3A deaminase: -7.6; Cardio protect: 0.4; APOBEC3G inh: -6.1

How did COc1cc(/C=N/NC(=O)c2cccnc2)ccc1OS(=O)(=O)c1cc(C)ccc1C do in these assays?
NadD block: -8.3; TAG inh: -0.9; PfG6PD inh: 27.1; Cardio protect: 62.3*

How did CC1(C(=O)OCc2cc(=O)n3cc(Br)ccc3n2)CC1(Cl)Cl (stereo not drawn) do in these assays?
NadD block: -1.1; TAG inh: 3.4; PfG6PD inh: -0.6; A3A deaminase: -2.6; Cardio protect: 5.6; APOBEC3G inh: -8.6

What do the screens show for `O=C(NCc1nc2ccccc2[nH]1)C1=C[C@H](c2ccc(Br)cc2)C[C@H](OCc2ccc(CO)cc2)O1`?
NadD block: 11.3; TAG inh: -5.2; PfG6PD inh: 11.7; A3A deaminase: 1.7; Cardio protect: -0.5; APOBEC3G inh: -7.0

How did CC1(C(=O)NS(=O)(=O)c2ccc(C#N)cc2)CCN1C(=O)Cc1ccc(-c2ccccc2)cc1 (stereo not drawn) do in these assays?
NadD block: -5.5; TAG inh: 16.1; Cardio protect: 1.5

How did CCCCCC(=O)N/N=C(\C)c1ccccn1 do in these assays?
NadD block: 6.8; PfG6PD inh: -8.1; A3A deaminase: 0.2; Cardio protect: 61.2*; APOBEC3G inh: -2.6

Results for O=C(Nc1nnc(-c2ccco2)o1)c1ccc2ccccc2c1 ?
NadD block: 11.0; PfG6PD inh: -1.6; A3A deaminase: -3.8; Cardio protect: 64.4*; APOBEC3G inh: -12.0

Results for CCOc1ccc(C(C)=O)cc1N1C(=O)C2C3C=CC(O3)C2C1=O (stereo not drawn) ?
NadD block: -4.6; PfG6PD inh: 4.2; A3A deaminase: -5.6; Cardio protect: -17.5; APOBEC3G inh: 49.4*

What do the screens show for `COc1ccccc1NC(=O)COn1nnc2ccc(S(=O)(=O)N3CCOCC3)cc21`?
NadD block: -0.5; TAG inh: -9.3; PfG6PD inh: 3.3; A3A deaminase: 2.1; Cardio protect: 1.3; APOBEC3G inh: 1.7

How did O=C(CCN1C(=O)C2C3CCC(C3)C2C1=O)Nc1cccc(Cl)c1 (stereo not drawn) do in these assays?
NadD block: -6.6; TAG inh: -5.9; PfG6PD inh: -21.1; A3A deaminase: -5.4; Cardio protect: 0.4; APOBEC3G inh: -9.8

How did NC(=O)c1nsc(C(=O)N(Cc2ccco2)C(C(=O)NCc2ccc(F)cc2)c2ccc(O)cc2)c1N (stereo not drawn) do in these assays?
NadD block: 0.6; PfG6PD inh: 22.9; A3A deaminase: -3.2; Cardio protect: 53.7*; APOBEC3G inh: -12.7

How did CCN(C(=O)COC(=O)c1cc2ccccc2cc1OC)c1c(N)n(Cc2ccccc2)c(=O)[nH]c1=O do in these assays?
NadD block: 0.0; TAG inh: 4.7; PfG6PD inh: 7.2; Cardio protect: 3.5

Results for O=S(=O)(c1ccc(Cl)cc1)N1CCN(Cc2ccc(O)c3ncccc23)CC1 ?
NadD block: 8.8; TAG inh: 53.3*; PfG6PD inh: 6.1; A3A deaminase: -6.9; Cardio protect: 29.8; APOBEC3G inh: -3.1

Results for O=C1N[C@H](Cc2ccccc2)COC(=O)[C@@H](Cc2ccc(F)cc2)CC/C=C/C[C@H]1CC(=O)N(CCO)Cc1ccccc1 ?
NadD block: -6.4; TAG inh: 16.0; PfG6PD inh: 11.9; A3A deaminase: 2.3; Cardio protect: 42.1; APOBEC3G inh: -4.8

What do the screens show for `Oc1ccc(Br)cc1C=Nc1ccc2c3c(cccc13)CC2`?
NadD block: 7.5; PfG6PD inh: 29.9; A3A deaminase: -2.1; Cardio protect: 86.6*; APOBEC3G inh: -7.8

Results for CC1OC(CC(=O)O)CC2=C1C(=O)c1c(O)cccc1C2=O (stereo not drawn) ?
NadD block: 0.3; TAG inh: 127.8; PfG6PD inh: 130.7*; Cardio protect: -19.4

What do the screens show for `Cn1c2ccccc2c(=O)c2ccc(C#CC3(N)CCCCC3)cc21`?
NadD block: 2.4; TAG inh: 21.4; PfG6PD inh: 19.9; A3A deaminase: -1.1; Cardio protect: -10.0; APOBEC3G inh: -7.1

How did N=c1c(C(=O)NC2CCCC2)cc2c(=O)n3ccccc3nc2n1C1CCCC1 do in these assays?
NadD block: -0.8; PfG6PD inh: 21.5; A3A deaminase: 0.1; Cardio protect: 10.2; APOBEC3G inh: -7.8

How did CN(C)c1ccc(C(C(=O)NCc2ccccc2)N(Cc2ccco2)C(=O)c2snc(C(N)=O)c2N)cc1 (stereo not drawn) do in these assays?
NadD block: 3.8; PfG6PD inh: 21.4; Cardio protect: 77.5*

Results for Cc1cccc(N=C2NN=C(c3ccc4c(c3)OCCO4)CS2)c1 ?
NadD block: 15.6; PfG6PD inh: 12.3; A3A deaminase: -1.0; Cardio protect: -16.4; APOBEC3G inh: -3.6

Results for CC1Cc2ccccc2C(=O)N1 (stereo not drawn) ?
NadD block: -2.8; TAG inh: -15.8; PfG6PD inh: 2.2; A3A deaminase: 0.9; Cardio protect: 96.6*; APOBEC3G inh: -4.9

How did CCOc1cccc(-c2nn3c(-c4ccco4)nnc3s2)c1 do in these assays?
NadD block: -0.2; PfG6PD inh: -0.8; A3A deaminase: -2.0; Cardio protect: 64.5*; APOBEC3G inh: -11.3

How did CC(C)(C)c1cc(-c2csc(Nc3ccccc3)[n+]2Cc2ccc(C(=O)O)cc2)cc(C(C)(C)C)c1O do in these assays?
NadD block: 66.5*; TAG inh: 16.6; PfG6PD inh: -31.5; A3A deaminase: 5.1; Cardio protect: -7.9; APOBEC3G inh: 0.5

What do the screens show for `COc1cc(C=NO)nc(-c2ccccn2)c1`?
NadD block: -0.9; TAG inh: 6.3; PfG6PD inh: 13.5; Cardio protect: 55.6*

What do the screens show for `NS(=O)(=O)c1cc(C(=O)NCC2CCCCC2)ccc1Cl`?
NadD block: -1.8; PfG6PD inh: -7.1; A3A deaminase: -1.5; Cardio protect: -5.9; APOBEC3G inh: -7.9

Results for COC(=O)c1c(NC(=O)c2nc3ccccc3s2)sc2c1CCN(C(C)=O)C2 ?
NadD block: -6.4; TAG inh: 24.8; PfG6PD inh: 18.1; A3A deaminase: 1.0; Cardio protect: 58.3*; APOBEC3G inh: -1.1
